TRPM1 prom inh: reduces MITF-dependent TRPM1 promoter luciferase signal | inhibition, % at 12.5 µM | SK-MEL-5 TRPM1 promoter luciferase, 24 h | 330,000 tested, 0.83% active | AID 488899;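 active = mean inhibition across replicates of 60% or more, whatever share of single replicates reaches that level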
CHOP inh: blocks CHOP induction under ER stress; inhibition, % at 10 µM; 220,000 tested, 3.8% active; CHO-K1 CHOP-promoter luciferase, tunicamycin-induced, 15-18 h;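 active = compounds that reduced the stress-induced luciferase reporter signal by more than about 70% of percent inhibition, limit read from the data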
HIF-2a inh: inhibitors of HIF-2a; 360,000 tested, 0.72% active; 786-0 RCC cells HIF-2a reporter, luciferase luminescence, overnight; inhibition, % at 18.8 µM;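 active = inhibition of the luminescence signal of 40% or more relative to plate controls, in a single-dose primary screen at 18.75 µM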
CF NFkB inh: cystic fibrosis NF-kB activation inhibition; AID 588850; KKLEB NF-kB-GFP reporter, PAF-induced, GFP fluorescence overnight; 360,000 tested, 0.86% active; inhibition, % at 5 µM;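 active = at least 50% inhibition at 5 µM, scaled per plate between neutral and stimulator controls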;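 note: PAF is a Pseudomonas aeruginosa culture filtrate used as stimulus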
Peg3 promoter: Peg3 promoter activity inhibition | 360,000 tested, 1.7% active | inhibition, % at 20 µM | HeLa PEG-Prom luciferase reporter, luminescence, overnight;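 active = inhibition of at least 50% at 20 µM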
KKLEB tox: counter-screen for CF NF-kB inhibitors: cytotoxicity; 360,000 tested, 0.36% active; activity change (cytotoxicity), % at 5 µM; KKLEB CF airway cells viability, ATPlite luminescence, overnight; stronger effect = lower value; cells stimulated with P. aeruginosa culture filtrate;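 active = corrected activity change at or below -50% at 5 µM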
Mdm2 MdmX conf: Mdm2/MdmX (human) interaction inhibition, confirmed. inhibition, % at 8 µM. AID 504601. shares compounds with HIF-2a inh. 740 tested, 99% active. SaOS-2 split-luciferase Mdm2/MdmX complementation, luminescence;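 active = mean inhibition of the luminescence signal across two replicates at or above 26 percent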
Target sequence (O15151 whole entry, looked up): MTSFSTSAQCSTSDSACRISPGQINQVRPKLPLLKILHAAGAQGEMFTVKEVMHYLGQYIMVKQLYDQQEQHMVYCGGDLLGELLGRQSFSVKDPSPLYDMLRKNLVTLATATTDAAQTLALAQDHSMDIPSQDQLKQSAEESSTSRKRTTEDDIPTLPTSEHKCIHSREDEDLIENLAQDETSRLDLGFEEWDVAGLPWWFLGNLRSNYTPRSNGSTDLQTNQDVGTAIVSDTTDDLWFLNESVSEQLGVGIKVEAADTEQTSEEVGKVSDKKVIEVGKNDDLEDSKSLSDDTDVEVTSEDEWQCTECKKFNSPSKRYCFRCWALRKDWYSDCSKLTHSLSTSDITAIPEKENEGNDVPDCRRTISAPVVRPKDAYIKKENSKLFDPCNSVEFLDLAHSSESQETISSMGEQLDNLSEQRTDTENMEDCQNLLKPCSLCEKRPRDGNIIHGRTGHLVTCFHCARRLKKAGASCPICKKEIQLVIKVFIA
Target sequence (Q00987 whole entry, looked up): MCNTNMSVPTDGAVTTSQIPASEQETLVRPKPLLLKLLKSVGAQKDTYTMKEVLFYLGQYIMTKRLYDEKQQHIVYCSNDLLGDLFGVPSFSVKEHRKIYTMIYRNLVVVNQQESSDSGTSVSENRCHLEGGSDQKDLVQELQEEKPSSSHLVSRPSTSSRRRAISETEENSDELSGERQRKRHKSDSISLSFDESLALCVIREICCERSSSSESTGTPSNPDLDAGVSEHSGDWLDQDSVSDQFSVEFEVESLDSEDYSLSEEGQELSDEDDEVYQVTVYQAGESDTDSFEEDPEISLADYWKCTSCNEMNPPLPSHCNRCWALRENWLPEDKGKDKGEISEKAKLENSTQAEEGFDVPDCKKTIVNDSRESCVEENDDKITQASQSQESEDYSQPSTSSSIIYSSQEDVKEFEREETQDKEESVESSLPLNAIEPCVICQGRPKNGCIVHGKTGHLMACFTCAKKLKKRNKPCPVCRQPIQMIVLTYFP
HIF-2a conf: confirmation of HIF-2a inhibitors. shares compounds with HIF-2a inh. 786-0 RCC cells, HIF-2a luciferase reporter luminescence, overnight. inhibition, % at 18.8 µM. 1,800 tested, 56% active;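 active = mean inhibition across four replicates of at least 40 percent at the single tested concentration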
HIF-1a counter: inhibits HIF-1a reporter, a counter-screen for HIF-2a inhibitors; shares compounds with HIF-2a inh; MiaPaCa-2 HIF-1a luciferase reporter, desferoxamine, overnight; 1,800 tested, 72% active; inhibition, % at 18.8 µM;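 active = mean inhibition of the reporter signal across four replicates at the single tested dose of 50% or more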
Numbers stand for hits; 0 = inactive; - = no result shown. Rows were chosen to be rich in hits. Some 4.3% of all compounds tested hit in one or more screens of this group.

SMILES	TRPM1 prom inh	CHOP inh	HIF-2a inh	CF NFkB inh	Peg3 promoter	KKLEB tox	HIF-2a conf	HIF-1a counter	others
COC(=O)COc1ccc(S(=O)(=O)N2CCN(c3ccccc3)CC2)cc1	0	0	48	0	0	0	0	0
O=C(Nc1ccccc1F)c1ccc([N+](=O)[O-])s1	0	0	0	0	0	0	-	-
CC/S(C)=N/S(=O)(=O)c1ccc(C)cc1 (stereo not given)	0	0	0	0	0	0	-	-
COCCn1c(C)cc(C(=O)COc2cccnc2[N+](=O)[O-])c1C	0	0	51	0	65	0	65	71
COc1ccc(Cn2c(O)c(C=Nc3ccccc3C(=O)O)c3ccccc3c2=O)cc1	0	0	0	0	0	0	-	-
CCOc1ccc(/C=C/[N+](=O)[O-])c2ccccc12	84	0	89	0	99	0	0	105
O=S(=O)(Nc1ccc(C(O)(C(F)(F)F)C(F)(F)F)cc1)c1cccc2ccccc12	-	-	0	0	0	0	-	-
COC(=O)C(C(=O)OC)c1cc2c(cc1CNS(=O)(=O)c1ccc(C)cc1)OCO2	-	-	0	-	-	-	-	-
O=C(/C=C/[C@H]1O[C@@H](n2ccc(=O)[nH]c2=O)[C@H](O)[C@@H]1O)NCCN1CCCC1	-	-	0	0	0	0	-	-
CC(C)C1C(=O)N(Cc2cn(CCC3OCCO3)nn2)CCS(=O)(=O)N1Cc1ccc(-c2ccc(F)cc2Cl)cc1 (stereo not given)	-	-	0	0	0	0	-	-
O=C(CCl)N(C1CCCC1)C1CCS(=O)(=O)C1 (stereo not given)	0	-	0	0	0	0	-	-	Mdm2 MdmX conf=102
CC(=O)NC(C)c1cc(Cl)c2cccnc2c1O (stereo not given)	0	-	0	0	0	0	-	-
COc1ccc(OC)c(C(C[N+](=O)[O-])c2c(C)cc3ccccn23)c1 (stereo not given)	0	-	44	0	0	0	0	0
O=C(Cc1cccc2ccccc12)Nc1ccc(-c2cc3ccccc3oc2=O)cc1	0	81	53	0	0	0	68	52
Cc1ccc(OCC(=O)c2cc(C)n(CC(F)(F)F)c2C)c([N+](=O)[O-])n1	0	0	0	0	0	0	-	-
COc1ccc(OC(=O)COc2ccccc2C)cc1	-	-	0	0	0	0	-	-
COc1ccc(C(=O)C2CCCN(S(=O)(=O)c3ccc(C(C)=O)cc3)C2)c(C)c1 (stereo not given)	0	-	0	0	0	0	-	-
CC(C)CC(N)c1csc(NC(=O)c2cc(C(C)(C)C)nn2Cc2ccccc2)n1 (stereo not given)	-	-	92	0	111	0	0	107
Cc1cccc2c(N=O)c(O)[nH]c12	0	0	0	0	0	0	-	-
Cc1ccc(F)c([C@H]2[C@H]3C=CC[C@@H](C)[C@@H]3C(=O)N2Cc2ccccc2)c1	0	0	42	0	0	0	0	0
O=C(NCCCN1CCOCC1)c1cccc(S(=O)(=O)N2CCc3ccccc32)c1	-	-	0	0	0	0	-	-
O=C(O)CCC1(c2ccccc2)NC(=O)NC1=O (stereo not given)	0	0	44	0	0	0	0	0
Cc1ccc(-c2nc(NC(=O)c3nn(C)cc3[N+](=O)[O-])sc2C)cc1	85.4	0	93.2	88.8	109.0	-64.2	85.2	105.3	Mdm2 MdmX conf=102.7
CCN(CC(=O)Nc1c(F)cccc1F)C(=O)c1cc(S(=O)(=O)N(CC)CC)ccc1N1CCCCC1	0	-	47.6	0	0	0	0	0
Cc1nnc(NC(=O)c2nc(S(=O)(=O)Cc3ccccc3)ncc2Cl)s1	0	-	64	83	110	0	0	106
SMILES	TRPM1 prom inh	CHOP inh	HIF-2a inh	CF NFkB inh	Peg3 promoter	KKLEB tox	HIF-2a conf	HIF-1a counter	others
FC(F)(F)c1ccccc1-c1ccc2nncn2c1	-	-	0	0	0	0	-	-
C[C@@H]1CN([C@H](C)CO)C(=O)c2cc(C#Cc3ccccc3F)cnc2O[C@@H]1CN(C)S(=O)(=O)c1ccccc1F	-	-	0	0	0	0	-	-
COc1ccc2c(c1)C1(Nc3ccccc3-c3nc4ccccc4n31)C(=O)N2C (stereo not given)	0	0	0	0	0	0	-	-	Mdm2 MdmX conf=94
CC(=O)c1ccc(S(=O)(=O)N(C)CCCC(=O)NCc2ccc3c(c2)OCO3)cc1	0	-	0	0	0	0	-	-
CCOC(=O)C1(Cc2cccc(Cl)c2)CCCN(C(=O)CN2C(=O)CSC2=O)C1 (stereo not given)	0	-	0	0	0	0	-	-
CC(C)N1C(=O)/C(=C/c2nc3ccccc3c(=O)n2-c2ccccc2)c2ccccc21	0	0	63.8	0	0	0	58.9	101.7
O=C(Nc1ccccc1)c1cc(C2CCCCN2C(=O)c2ccc3c(c2)CCO3)on1 (stereo not given)	-	-	0	0	0	0	-	-
O=C(Nc1ccc(N2CCOCC2)cc1)c1cnccn1	0	-	53	0	59	0	71	0
c1ccc(-c2csc3ncnc(N4CCOCC4)c23)cc1	0	0	0	0	0	0	-	-
S=C1NCc2cncnc2N1	-	-	0	0	0	0	-	-
OC[C@@H]1CN(Cc2cccs2)C[C@H](n2cnc3c(NCc4ccco4)ncnc32)O1	-	-	0	0	0	0	-	-
O=C(NCCCc1ccccc1)c1cccc(Br)c1	0	-	0	0	0	0	-	-
Cc1cc(N2CCCCC2)nc(NCc2ccccc2)n1	0	0	47	0	0	0	0	60
CCc1ccc(/C=C2/C(=O)NC(=O)N2C(C)=O)cc1	0	-	0	0	0	0	-	-
C#CC(=O)CC1(CN(Cc2ccccc2)C(=O)OC(C)(C)C)CCCCC1	0	-	44	84	60	-104	0	0
CCCc1nc2cc(C)c(Br)c(C)n2c1Cc1ccsc1	-	-	0	-	-	-	-	-
C=CCn1c(Sc2ncc([N+](=O)[O-])s2)n[nH]c1=O	82	0	93	0	102	0	-	-	Mdm2 MdmX conf=103
COc1ccc2[nH]c3c(N4CC(C)OC(C)C4)ncnc3c2c1 (stereo not given)	-	0	-	-	-	-	-	-
Cn1cc([N+](=O)[O-])c(C(=O)Nc2ccn(C34CC5CC(CC(C5)C3)C4)n2)n1	0	0	49.3	0	0	0	60.1	57.5
Cn1c(=O)c2c(n(C)c1=O)n(C)c(=O)n2C	-	-	0	0	0	0	-	-
COC(=O)COc1ccc(S(=O)(=O)N2CCc3ccccc3C2)cc1C	0	0	76	0	0	0	0	0
